# In PubChem BioAssay (NCI):
# Compounds without any hit were thinned out: in the full panel of roughly 79,000, 15% have a hit. Unmarked numbers belong to inactive results. Calls of active or inactive are those of the source. Rule as the data show it: active = growth inhibition above about 70%; inactive = the rest.
# Legend:
# [1] = NCI Yeast Anticancer Drug Screen. Data for the rad52 strain (AID 147);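 also: 0% = growth of vehicle-treated control cultures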; conditions: S. cerevisiae rad52 mutant growth inhibition, hits give high values
# Method in brief: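 Here a repair-compromised yeast strain receives each compound; its growth is then quantified and normalised to vehicle-only controls.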
# [2] = NCI Yeast Anticancer Drug Screen. Data for the wt1 strain (AID 149);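 also: 0% = growth of vehicle-treated wt1 cultures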; conditions: S. cerevisiae wt1 strain (SPY 50644) growth inhibition, hits give high values
# Method in brief: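 Using yeast strain wt1, compound-induced growth inhibition was determined against vehicle-treated cultures.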
# [3] = NCI Yeast Anticancer Drug Screen. Data for the rad50EPP+ strain (AID 151);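 also: 0% = growth of vehicle-treated control cultures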; conditions: S. cerevisiae rad50 mutant strain, hits give high values
# Method in brief: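 Read-out is yeast growth inhibition relative to vehicle; cells used were the rad50EPP+ strain.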
# [4] = NCI Yeast Anticancer Drug Screen. Data for the mgt1 strain (AID 153); conditions: S. cerevisiae mgt1 mutant growth inhibition, hits give high values
# Method in brief: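 Measured: inhibition of mgt1 yeast growth by compound, normalized to vehicle-treated cultures.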
# [5] = NCI Yeast Anticancer Drug Screen. Data for the rad50 strain (AID 155);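 also: 0% = growth of vehicle-only cultures of the same strain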; conditions: S. cerevisiae rad50 strain growth inhibition, hits give high values
# Method in brief: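 Relative growth inhibition (compound vs vehicle) was measured in yeast with a defined repair-gene alteration.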
# [6] = NCI Yeast Anticancer Drug Screen. Data for the mec2-1 strain (AID 157); conditions: S. cerevisiae mec2-1 strain, hits give high values
# Method in brief: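 Using mec2-1 yeast: add compound, measure growth, express inhibition versus vehicle-treated cultures.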
# [7] = NCI Yeast Anticancer Drug Screen. Data for the rad14 strain (AID 159);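 also: 0% = growth of vehicle-treated control cultures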; conditions: S. cerevisiae rad14 strain growth inhibition, hits give high values
# Method in brief: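 Screen for anticancer potential: a yeast strain altered in DNA damage repair is grown with compound, and reduced growth is quantified against vehicle controls.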
# [8] = NCI Yeast Anticancer Drug Screen. Data for the sgs1 mgt1 strain (AID 161);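 also: 0% = growth of cultures given vehicle only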; conditions: S. cerevisiae sgs1 mgt1 strain, hits give high values
# Method in brief: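 This yeast growth screen uses a strain with defined DNA-repair lesions; compound-treated growth is compared with vehicle-treated growth.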
# [9] = NCI Yeast Anticancer Drug Screen. Data for the CLN2oe strain (AID 163);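 also: 0% = growth of vehicle-only control cultures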; conditions: S. cerevisiae CLN2oe strain, hits give high values
# Method in brief: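 Whole-cell yeast growth assay. A strain engineered for altered cell-cycle control received compound, and inhibition relative to vehicle-treated cultures was recorded.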
# [10] = NCI Yeast Anticancer Drug Screen. Data for the cln2 rad14 strain (AID 165);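 also: 0% = growth equal to vehicle treated cultures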; conditions: S. cerevisiae cln2 rad14 strain, hits give high values
# Method in brief: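 Yeast strain cln2 rad14, bearing defects in cell cycle control and DNA repair, serves as the test system; values reflect growth inhibition compared with vehicle.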
# [11] = NCI Yeast Anticancer Drug Screen. Data for the bub3 strain (AID 167); conditions: S. cerevisiae bub3 mutant strain, hits give high values
# Method in brief: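 Screening used yeast with an engineered genetic alteration affecting cell cycle control. Compound-exposed cultures were compared with vehicle cultures, and reduced growth was taken as inhibition.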
# [12] = NCI Yeast Anticancer Drug Screen. Data for the wt2 strain (AID 169);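 also: 0% = growth of vehicle-treated yeast cultures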; conditions: S. cerevisiae wt2 strain growth inhibition, hits give high values
# Method in brief: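 Treated yeast vs. vehicle-treated yeast: growth inhibition determined.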
# [13] = NCI Yeast Anticancer Drug Screen. Data for the mlh1 strain (AID 171);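 also: 0% = growth of vehicle-treated control cultures of the same strain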; conditions: S. cerevisiae mlh1 strain growth inhibition, hits give high values
# Method in brief: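 A yeast strain with a defined genetic lesion serves as the test organism. Cultures receive compound or vehicle, and growth is measured.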
# [14] = NCI Yeast Anticancer Drug Screen. Data for the sgs1 strain (AID 173);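 also: 0% = growth of vehicle-only control cultures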; conditions: S. cerevisiae sgs1 mutant, hits give high values
# Method in brief: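 A genetically defined yeast mutant is incubated with the test compound, and its growth is compared to that of the same strain given vehicle.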
# [15] = NCI Yeast Anticancer Drug Screen. Data for the mlh1 rad18 strain (AID 175); conditions: S. cerevisiae mlh1 rad18 strain growth inhibition, hits give high values
# Method in brief: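 Steps: expose repair-defective yeast to compound; measure growth; express inhibition against vehicle-treated controls.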
# [16] = NCI Yeast Anticancer Drug Screen. Data for the rad18 strain (AID 177); conditions: S. cerevisiae rad18 mutant growth inhibition, hits give high values
# Method in brief: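 Measured value is growth inhibition of a yeast strain bearing a DNA repair alteration, referenced to vehicle-treated cells.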
# [17] = at 5.0 µM (retest, dose inferred, filed as 0.5)
# [18] = at 50.0 µM (retest, dose inferred, filed as 5.0)
smiles,measurement,setting,value
CN1C(=O)C(CC(=O)O)NC1=S (stereo unspecified),growth inhibition,[1]; at 1.2 µM,0%
same,growth inhibition,[1]; at 3.7 µM,0%
same,growth inhibition,[1]; at 11.0 µM,-1%
same,growth inhibition,[1]; at 33.0 µM,6%
same,growth inhibition,[1]; at 100.0 µM,22%
same,growth inhibition,[2]; at 1.2 µM,-2%
same,growth inhibition,[2]; at 3.7 µM,-2%
same,growth inhibition,[2]; at 11.0 µM,1%
same,growth inhibition,[2]; at 33.0 µM,3%
same,growth inhibition,[2]; at 100.0 µM,11%
same,growth inhibition,[3]; at 1.2 µM,-1%
same,growth inhibition,[3]; at 3.7 µM,-3%
same,growth inhibition,[3]; at 11.0 µM,-2%
same,growth inhibition,[3]; at 33.0 µM,-10%
same,growth inhibition,[3]; at 100.0 µM,-5%
same,growth inhibition,[4]; at 1.2 µM,-3%
same,growth inhibition,[4]; at 3.7 µM,-2%
same,growth inhibition,[4]; at 11.0 µM,1%
same,growth inhibition,[4]; at 33.0 µM,21%
same,growth inhibition,[4]; at 100.0 µM,27%
same,growth inhibition,[5]; at 1.2 µM,-1%
same,growth inhibition,[5]; at 3.7 µM,-2%
same,growth inhibition,[5]; [17],20%
same,growth inhibition,[5]; at 11.0 µM,2%
same,growth inhibition,[5]; at 33.0 µM,9%
same,growth inhibition,[5]; [18],14%
same,growth inhibition,[5]; at 50.0 µM,61.9%
same,growth inhibition,[5]; at 100.0 µM,25%
same,growth inhibition,[6]; at 1.2 µM,1%
same,growth inhibition,[6]; at 3.7 µM,3%
same,growth inhibition,[6]; [17],2%
same,growth inhibition,[6]; at 11.0 µM,4%
same,growth inhibition,[6]; at 33.0 µM,15%
same,growth inhibition,[6]; [18],27%
same,growth inhibition,[6]; at 50.0 µM,33.9%
same,growth inhibition,[6]; at 100.0 µM,47%
same,growth inhibition,[7]; at 1.2 µM,0%
same,growth inhibition,[7]; at 3.7 µM,0%
same,growth inhibition,[7]; at 11.0 µM,-1%
same,growth inhibition,[7]; at 33.0 µM,16%
same,growth inhibition,[7]; at 100.0 µM,39%
same,growth inhibition,[8]; [17],-1%
same,growth inhibition,[8]; [18],17%
same,growth inhibition,[8]; at 50.0 µM,58.2%
same,growth inhibition,[9]; at 1.2 µM,-3%
same,growth inhibition,[9]; at 3.7 µM,-3%
same,growth inhibition,[9]; at 11.0 µM,-1%
same,growth inhibition,[9]; at 33.0 µM,-2%
same,growth inhibition,[9]; at 100.0 µM,2%
same,growth inhibition,[10]; [17],-10%
same,growth inhibition,[10]; [18],12%
same,growth inhibition,[10]; at 50.0 µM,2.1%
same,growth inhibition,[11]; at 1.2 µM,-4%
same,growth inhibition,[11]; at 3.7 µM,-7%
same,growth inhibition,[11]; [17],-10%
same,growth inhibition,[11]; at 11.0 µM,-3%
same,growth inhibition,[11]; at 33.0 µM,3%
same,growth inhibition,[11]; [18],2%
same,growth inhibition,[11]; at 50.0 µM,65.8%
same,growth inhibition,[11]; at 100.0 µM,43%
same,growth inhibition,[12]; at 1.2 µM,-2%
same,growth inhibition,[12]; at 3.7 µM,0%
same,growth inhibition,[12]; at 11.0 µM,3%
same,growth inhibition,[12]; at 33.0 µM,7%
same,growth inhibition,[12]; at 100.0 µM,20%
same,growth inhibition,[13]; at 1.2 µM,-2%
same,growth inhibition,[13]; at 3.7 µM,0%
same,growth inhibition,[13]; at 11.0 µM,4%
same,growth inhibition,[13]; at 33.0 µM,11%
same,growth inhibition,[13]; at 100.0 µM,46%
same,growth inhibition,[14]; at 1.2 µM,0%
same,growth inhibition,[14]; at 3.7 µM,5%
same,growth inhibition,[14]; at 11.0 µM,9%
same,growth inhibition,[14]; at 33.0 µM,24%
same,growth inhibition,[14]; at 100.0 µM,70% (active)
same,growth inhibition,[15]; [17],-11%
same,growth inhibition,[15]; [18],62%
same,growth inhibition,[15]; at 50.0 µM,25.7%
same,growth inhibition,[16]; at 1.2 µM,1%
same,growth inhibition,[16]; at 3.7 µM,0%
same,growth inhibition,[16]; at 11.0 µM,-9%
same,growth inhibition,[16]; at 33.0 µM,15%
same,growth inhibition,[16]; at 100.0 µM,45%
CCC1(O)C(=O)OCc2c1cc1n(c2=O)Cc2cc3c(N)cccc3nc2-1 (stereo unspecified),growth inhibition,[1]; at 1.2 µM,-21%
same,growth inhibition,[1]; at 3.7 µM,31%
same,growth inhibition,[1]; at 11.0 µM,53%
same,growth inhibition,[1]; at 33.0 µM,57%
same,growth inhibition,[1]; at 100.0 µM,54%
same,growth inhibition,[2]; at 1.2 µM,-22%
same,growth inhibition,[2]; at 3.7 µM,-14%
same,growth inhibition,[2]; at 11.0 µM,-26%
same,growth inhibition,[2]; at 33.0 µM,-24%
same,growth inhibition,[2]; at 100.0 µM,-16%
same,growth inhibition,[3]; at 1.2 µM,-12%
same,growth inhibition,[3]; at 3.7 µM,7%
same,growth inhibition,[3]; at 11.0 µM,-8%
same,growth inhibition,[3]; at 33.0 µM,10%
same,growth inhibition,[3]; at 100.0 µM,-8%
same,growth inhibition,[4]; at 1.2 µM,-12%
same,growth inhibition,[4]; at 3.7 µM,-15%
same,growth inhibition,[4]; at 11.0 µM,3%
same,growth inhibition,[4]; at 33.0 µM,-5%
same,growth inhibition,[4]; at 100.0 µM,-31%
same,growth inhibition,[5]; at 1.2 µM,11%
same,growth inhibition,[5]; at 3.7 µM,38%
same,growth inhibition,[5]; [17],58%
same,growth inhibition,[5]; at 11.0 µM,64%
same,growth inhibition,[5]; at 33.0 µM,68%
same,growth inhibition,[5]; [18],79% (active)
same,growth inhibition,[5]; at 50.0 µM,56.5%
same,growth inhibition,[5]; at 100.0 µM,60%
same,growth inhibition,[6]; at 1.2 µM,-22%
same,growth inhibition,[6]; at 3.7 µM,-5%
same,growth inhibition,[6]; [17],7%
same,growth inhibition,[6]; at 11.0 µM,-12%
same,growth inhibition,[6]; at 33.0 µM,-18%
same,growth inhibition,[6]; [18],12%
same,growth inhibition,[6]; at 50.0 µM,-0.85%
same,growth inhibition,[6]; at 100.0 µM,-35%
same,growth inhibition,[7]; at 1.2 µM,-10%
same,growth inhibition,[7]; at 3.7 µM,-10%
same,growth inhibition,[7]; at 11.0 µM,-19%
same,growth inhibition,[7]; at 33.0 µM,-17%
same,growth inhibition,[7]; at 100.0 µM,-23%
same,growth inhibition,[8]; [17],24%
same,growth inhibition,[8]; [18],19%
same,growth inhibition,[8]; at 50.0 µM,-2.35%
same,growth inhibition,[9]; at 1.2 µM,-8%
same,growth inhibition,[9]; at 3.7 µM,-15%
same,growth inhibition,[9]; at 11.0 µM,-33%
same,growth inhibition,[9]; at 33.0 µM,-34%
same,growth inhibition,[9]; at 100.0 µM,-41%
same,growth inhibition,[10]; [17],21%
same,growth inhibition,[10]; [18],14%
same,growth inhibition,[10]; at 50.0 µM,-6.95%
same,growth inhibition,[11]; at 1.2 µM,-37%
same,growth inhibition,[11]; at 3.7 µM,-28%
same,growth inhibition,[11]; [17],14%
same,growth inhibition,[11]; at 11.0 µM,-34%
same,growth inhibition,[11]; at 33.0 µM,-47%
same,growth inhibition,[11]; [18],6%
same,growth inhibition,[11]; at 50.0 µM,-9.3%
same,growth inhibition,[11]; at 100.0 µM,-33%
same,growth inhibition,[12]; at 1.2 µM,-16%
same,growth inhibition,[12]; at 3.7 µM,-18%
same,growth inhibition,[12]; at 11.0 µM,-17%
same,growth inhibition,[12]; at 33.0 µM,-30%
same,growth inhibition,[12]; at 100.0 µM,-38%
same,growth inhibition,[13]; at 1.2 µM,-23%
same,growth inhibition,[13]; at 3.7 µM,-22%
same,growth inhibition,[13]; at 11.0 µM,-11%
same,growth inhibition,[13]; at 33.0 µM,-34%
same,growth inhibition,[13]; at 100.0 µM,-44%
same,growth inhibition,[14]; at 1.2 µM,-19%
same,growth inhibition,[14]; at 3.7 µM,-7%
same,growth inhibition,[14]; at 11.0 µM,0%
same,growth inhibition,[14]; at 33.0 µM,6%
same,growth inhibition,[14]; at 100.0 µM,7%
same,growth inhibition,[15]; [17],16%
same,growth inhibition,[15]; [18],16%
same,growth inhibition,[15]; at 50.0 µM,-65.3%
same,growth inhibition,[16]; at 1.2 µM,-42%
same,growth inhibition,[16]; at 3.7 µM,-37%
same,growth inhibition,[16]; at 11.0 µM,-31%
same,growth inhibition,[16]; at 33.0 µM,-26%
same,growth inhibition,[16]; at 100.0 µM,-48%
